CBFb-RUNX1 inh: blocks binding between human CBF-beta and RUNX1; Q01196+Q13951; AlphaScreen CBFb-His/RUNX1-biotin binding, biochemical; Potency, µM (titrated, usually from 59.8 µM), for inactives: top-dose activity, negative = inhibition, actives largely listed as inhibitors; 230,000 tested, under 10 active; AID 1477; further: % of control where 0% means no effect
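CBFb-His/RUNX1-biotin, 30 nM each, preincubated 20 min RT; compound 15 min RT; Ni + streptavidin beads 50 ng each, 90 min RT; AlphaScreen read.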
HttQ103 aggreg: mutant huntingtin aggregation inhibition; PC12 HttQ103-GFP aggregates, Acumen cytometry, 40 h; Potency, µM (titrated, usually from 46.1 µM), for inactives: top-dose activity change, negative = inhibition, most hits filed as inhibitors; 220,000 tested, 1.1% active; further: potency means the concentration at half of the fitted maximal effect; on the % scale 0 is the no-effect control and ±100 the full control effect; nearly all actives have a fitted effect of over 60% in size
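Compounds (qHTS titration) were added to PC12 cells expressing an ecdysone-driven HTT exon 1 Q103–GFP fusion after induction with 100 nM tebufenozide. Aggregate formation was measured as GFP objects in cell lysates.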
ALDH1A1 inh: inhibitors of human aldehyde dehydrogenase 1A1; Purified ALDH1A1, NADH fluorescence, propionaldehyde substrate; Potency, µM (top dose mostly 75.3 µM), for the others: at the highest dose activity, negative = inhibition, most hits filed as inhibitors; 220,000 tested, 7.3% active; active means well fitted inhibition curve with a large enough effect, not every such curve was filed as active; inconclusive means small, poorly fitted or top-dose-only effect, or another doubt; inactive means no such curve, though single readings can be large or run the other way;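 further: potency means the concentration at half of the fitted maximal effect; plate controls were no enzyme wells and a reference inhibitor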
KDM4E inh: blocks human JMJD2E demethylase activity; B2RXH2; AID 2147; 230,000 tested, 1.6% active; JMJD2E catalytic domain, FDH-coupled NADH fluorescence (FDH is formaldehyde dehydrogenase); Potency, µM (titrated, usually from 57.1 µM), for inactives: at the top dose activity change, negative = inhibition, hits mostly inhibitors; active means well fitted inhibition curve with a large enough effect, not every such curve was filed as active; inconclusive means small, poorly fitted or top-dose-only effect, or another doubt; inactive means no such curve, though single readings can be large or run the other way;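 further: potency means the concentration at half of the fitted maximal effect; 0% = wells with enzyme and -100% = buffer wells without enzyme; nearly all actives have a fitted effect of over 50% in size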
Target sequence (B2RXH2 1-337 limits assumed): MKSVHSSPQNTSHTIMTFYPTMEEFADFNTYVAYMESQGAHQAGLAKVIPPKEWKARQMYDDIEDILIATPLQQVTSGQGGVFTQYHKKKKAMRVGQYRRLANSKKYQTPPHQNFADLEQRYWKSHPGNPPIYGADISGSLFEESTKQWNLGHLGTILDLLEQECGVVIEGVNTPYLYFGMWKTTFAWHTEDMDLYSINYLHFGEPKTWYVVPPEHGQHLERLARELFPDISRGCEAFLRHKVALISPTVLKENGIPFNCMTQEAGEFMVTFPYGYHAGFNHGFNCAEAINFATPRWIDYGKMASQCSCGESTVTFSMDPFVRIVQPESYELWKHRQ
HPGD inh: inhibitors of human 15-hydroxyprostaglandin dehydrogenase (HPGD); Potency, µM, inactives show top-dose activity change, negative = inhibition, hits mostly inhibitors; 150,000 tested, 4.3% active; purified HPGD, NADH fluorescence kinetic, PGE2 substrate; P15428; active means well fitted inhibition curve with a large enough effect, not every such curve was filed as active; inconclusive means small, poorly fitted or top-dose-only effect, or another doubt; inactive means no such curve, though single readings can be large or run the other way; further: potency means the concentration at half of the fitted maximal effect; on the % scale 0 is the no-effect control and ±100 the full control effect
Target sequence (P15428 whole entry, looked up): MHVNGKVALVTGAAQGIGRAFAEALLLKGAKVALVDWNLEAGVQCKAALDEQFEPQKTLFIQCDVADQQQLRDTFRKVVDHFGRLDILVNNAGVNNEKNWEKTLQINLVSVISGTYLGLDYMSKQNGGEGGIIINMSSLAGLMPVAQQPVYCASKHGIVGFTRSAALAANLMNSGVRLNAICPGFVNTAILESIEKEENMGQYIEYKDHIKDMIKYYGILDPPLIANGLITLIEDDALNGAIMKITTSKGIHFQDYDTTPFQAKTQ
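NADH formation kinetics: reaction with 30 uM PGE2 and 1 mM NAD+ (final), 20 nM enzyme, Tris-HCl pH 8 with Tween 20, after 15 min compound preincubation at room temperature. Fluorescence change, last versus first of five reads.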
HTT ATP protect: protects HTT-Q103 PC12 cells, measured by ATP; AID 1471; PC12 HTT-Q103 induced, cytoprotection, ATP luminescence, 40 h; 230,000 tested, 0.14% active; Potency, µM (top dose mostly 56.4 µM), for inactives: cytoprotection (ATP increase), actives largely listed as activators; further: potency means the concentration at half of the fitted maximal effect; % of control where 0% means no effect; nearly all actives have a fitted effect of over 45% in size
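Readout: ATPlite luminescence (ATP level). Model: stable PC12, inducible Htt exon1 Q103-GFP. Inducer: tebufenozide, 100 nM final. Compounds: dose series. No G418 in medium.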
Active calls of the source: *; ? = inconclusive; . = not tested or not shown; [ ] = dose if it differs, or a comment. Most compounds without a hit are left out; they make up all but 9.8% or so of the library. Unless noted, the call rests on the fitted dose curve; in most records, active means well fitted curve in the direction sought with a large enough effect; inconclusive means small, poorly fitted or top-dose-only effect, or another doubt; inactive means no such curve, though single readings can be large; an effect the other way counts as inactive or inconclusive.

SMILES	CBFb-RUNX1 inh	HttQ103 aggreg	ALDH1A1 inh	KDM4E inh	HPGD inh	HTT ATP protect
O=C1C2CC=CCC2C(=O)N1n1cnnc1 (configuration not stated)	1%	19%	12%	7%	.	-45%
NNC(=O)c1ccc2ccccc2n1	4%	-25%	7.9µM*	12%	.	-54%
COc1cc2nc3c(c([Si](C)(C)C(C)(C)C)c2cc1OC)Cn1c-3cccc1=O	11%	.	?	-4%	?	-30%
Cn1c2ccccc2c2cc(C(=O)NNC(=O)CCl)sc21	18%	16µM*	?	?	.	-35%
O=C(CCN1C(=O)C2C3C=CC(C3)C2C1=O)N1CC(=O)N(CCc2ccccc2)C(=O)C1 (configuration not stated)	2%	-12%	?	7%	3%	2%
Fc1cccc(NC(=S)NNc2c3ccccc3nc3ccccc23)c1	?	?	3.2µM*	?	.	-23%
COc1ccc(CC(=O)NNC(=O)COc2ccc3ccccc3c2)cc1	-2%	-5%	6%	-11%	-4%	38%[10 µM]
CCC(=O)N1CCN(c2ccc(Cl)cc2NC(=O)Cc2ccccc2)CC1	8%	-23%	5µM*	4%	-5%	0%
O=[N+]([O-])C(=C1NCCN1)C(Cl)=C(Cl)Cl	5%	3%[9.22 µM]	-2%	-16%	.	13%[10 µM]
O=c1[nH][nH]cc1C=Nc1cc(Cl)ccc1O	-29%	-21%	-3%	?	.	14µM*
C/C(=C\C(=O)OCCCCCCCCC(=O)O)C[C@@H]1OC[C@H](C[C@@H]2O[C@H]2[C@@H](C)[C@H](C)O)[C@@H](O)[C@H]1O	.	1%	.	.	.	9%
CCCCC/C=N/NC(=O)c1[nH]c2ccc([N+](=O)[O-])cc2c1C	-12%	12%[9.22 µM]	?	-1%	.	-2%[10 µM]
COC(=O)C(N)CS (configuration not stated)	?	.	?	-2%	25µM*	?
CSc1cccc(NC(=S)N2CCC(N(C)C3CCCCC3C)CC2)c1 (configuration not stated)	-20%	-2%	-8%	8%	.	0%
CCOC(=O)c1c(C)nn(-c2ccc(NC(=O)CSCC(=O)O)cc2)c1C	1%	-24%[9.22 µM]	?	0%	.	-1%[10 µM]
CCn1c(SCC(=O)N2CCCCC2)nc2c(c1=O)SC(C)C2 (configuration not stated)	9%	-6%	22µM*	0%	-19%	-17%[10 µM]
Cc1cc(Cl)nc(Cl)c1C(=O)NC(=O)NCCC(C)C	1%	-5%	-10%	2%	.	7%
CCOC(=O)CCCCC(=O)c1[nH]c(=O)[nH]c1CSc1nnc2c3cc(Br)ccc3n(C)c2n1	-1%	10%	0.63µM*	-6%	.	18%[10 µM]
Cc1ccsc1/C=C1\SC(=S)N(CC2CCCO2)C1=O (configuration not stated)	-15%	14%[9.22 µM]	1µM*	2%	.	21%[10 µM]
Cc1ccc(OCC(=O)c2ccc3c(c2)CCCC3)cc1C	?	?	-1%	3%	32µM*	14%
CCOC(=O)c1ccc(NC(=S)NC2CCCC2)cc1	8%	7%	1%	5%	-1%	.
NC(=O)c1ccccc1NC(=S)NC(=O)CCc1ccccc1	0%	27%	13µM*	-24%	28µM*	-2%[10 µM]
S=c1[nH]nc(-c2ccccn2)n1/N=C/c1ccc(Br)s1	.	-12%	?	-16%	7.9µM*	1%[10 µM]
CCCNC(=O)c1c(C)cc(=O)oc1C	4%	4%	-1%	-3%	-11%	-13%
CCn1c(-c2csc(C(C)C)c2)n[nH]c1=S	3%	6%	16µM*	-3%	?	.
SMILES	CBFb-RUNX1 inh	HttQ103 aggreg	ALDH1A1 inh	KDM4E inh	HPGD inh	HTT ATP protect
CSc1nc(-c2ccco2)nn1C(=O)c1ccccc1	-2%	1%	-43%	8%	14µM*	-2%
COC(=O)/C(=C/c1ccco1)NC(=O)c1ccc(Br)o1	22%	18%	20µM*	-2%	.	.
O=S(=O)(Nc1ccc(Cc2ccncc2)cc1)c1ccc(Br)s1	2%	?	8%	6%	-23%	-43%
COc1ccc(N(CC(=O)N/N=C/c2ccc3c(c2)OCO3)S(=O)(=O)c2ccc(NC(C)=O)cc2)cc1	-8%	7%	?	?	.	-34%
COc1ccc(O[C@H]2C=C[C@@H](c3ccccc3)O[C@H]2COC(=O)N2CCCCC2)cc1	9%[13.1 µM]	.	?	.	.	-30%[10 µM]
CCC(C)(C(=O)NC1CCCC1)N(C(=O)c1ccccn1)c1ccc(C)cc1 (configuration not stated)	-2%	-5%	4%	?	-12%	-10%
CCOC(=O)C1CCCN(C(=O)Cc2ccc(C)cc2)C1 (configuration not stated)	-2%	11%[9.22 µM]	-2%	-1%	-6%	4%
C=CCC(C)(NCc1ccccc1)c1ccco1 (configuration not stated)	1%	-7%	4%	-4%	3%	-19%
CCC(C)c1ccc(NC(=S)Nc2ccc(OC)cc2C)cc1 (configuration not stated)	16%	-6%	0%	-1%	25µM*	25%[10 µM]
Cc1ccc(N/C=C/C(=O)c2sc(-c3ccccc3)nc2C)cc1	-2%	-14%	11µM*	-3%	-2%	-26%
CCCCCCC#CC1C=CC(OC(=O)OCC)C(COC(=O)OCC)O1 (configuration not stated)	-1%[13.1 µM]	.	4µM*	.	.	2µM*
O=C(CSCc1nc2ccccc2[nH]1)N1CCN(c2ccc(F)cc2)CC1	0%	?	-3%	2%	-11%	-21%
CN1CCN(c2nc(-c3ccccc3)ncc2S(=O)(=O)c2ccccc2)CC1	0%	-1%[9.22 µM]	14µM*	6%	.	-8%
CCn1c(C)nc2cc(C(=O)N/N=C(\C)c3ccc(OC)cc3O)ccc21	-3%	?	?	13µM*	.	-145%
CCCCNC(=O)C(c1ccc(OCC(=O)OC)c(C(=O)OC)c1)N(Cc1ccccn1)C(=O)CCCCCN1C(=O)NC(c2ccc(-c3ccccc3)cc2)C(C(=O)OCc2ccccc2)=C1C (configuration not stated)	-1%	.	3%	3%	-9%	-28%
CC(=O)Oc1ccccc1N(C(C)=O)S(=O)(=O)c1ccc(C)cc1	-1%	-10%	-4%	-13%	.	-1%
Oc1ccc(C2CNCCc3c2cc(O)c(O)c3Cl)cc1 (configuration not stated)	12%	-10%	?	?	-16%	-19%
CC(C)CSc1ccc(S(=O)(=O)NCC(=O)O)cc1[N+](=O)[O-]	3%	4%	-5%	-5%	.	-5%
